Assay [1] concerns Plasmodium falciparum Sir2 (PF13_0152, Sir2A). As to the kind of experiment: pfSir2 binders on small-molecule microarrays, primary screen, biochemical, small-molecule microarray, 635 nm fluorescence (AID 1098).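 Note: score merges spot fluorescence intensity with its signal-to-noise ratio.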 Conditions: small-molecule microarray binding, fluorescence 635 nm; higher = more signal.
Assay [2] can be described thus: small-molecule microarray binders of probe aDKK1, primary screen, biochemical, biotinylated probe, 635/667 nm fluorescence (AID 1099).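 Note: score merges 667nm spot fluorescence with signal to noise across triplicate slides.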 Conditions: higher = more signal.
A short description of assay [3]: small-molecule microarray binders of probe aCHRDL2, primary screen, biochemical, biotinylated probe, 635/667 nm fluorescence (AID 1100). Particulars: higher = more signal.
Assay [4] is described as follows: splicing luciferase reporter signal modulators, primary screen, spliceosome inhibition project, cell-based, HEK293, splice +/- reporter (AID 1101).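 Note: HEK293 cells carrying a splicing-competent luciferase reporter gene; test concentration not given here.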 Conditions: luminescence, 24 h, higher = more signal, called active from +8 up or from −8 down. (In general: In a reporter assay the amount or activity of a reporter protein is the signal.)
The target of assay [5] is Fibroblast growth factor 10 (Homo sapiens) (UniProt O15520). The assay can be described thus: FGF10 binders on small-molecule microarrays, primary screen, biochemical, small-molecule microarray, 635 nm fluorescence (AID 1102). Conditions: FGF10 binding, fluorescence 635 nm, higher = more signal.
Sequence of Fibroblast growth factor 10 (Homo sapiens) (O15520 whole entry, looked up): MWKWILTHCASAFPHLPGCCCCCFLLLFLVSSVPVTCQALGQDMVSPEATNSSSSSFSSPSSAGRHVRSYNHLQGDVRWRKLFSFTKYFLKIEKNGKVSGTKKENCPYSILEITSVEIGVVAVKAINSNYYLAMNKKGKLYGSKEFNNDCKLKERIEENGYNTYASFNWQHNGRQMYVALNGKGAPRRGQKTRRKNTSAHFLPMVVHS
Assay [6] relates to glycogen synthase kinase-3 (GSK3A per assay name; protocol says GSK3B). The assay can be described thus: GSK3 binders on small-molecule microarrays, primary screen, biochemical, small-molecule microarray, 635 nm fluorescence, GSK3A (AID 1103). Note: the record names both GSK3A and GSK3B. Conditions: small-molecule microarray binding, fluorescence 635 nm; higher = more signal.
Assay [7] deals with Epidermal growth factor receptor (Homo sapiens) (UniProt P00533). The assay can be described thus: EGFR binders on small-molecule microarrays, primary screen, biochemical, small-molecule microarray, 635 nm fluorescence (AID 1104).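 Note: score merges 667 nm emission intensity with spot signal to noise over triplicate slides.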 Particulars: EGFR binding, higher = more signal.
Sequence of Epidermal growth factor receptor (Homo sapiens) (P00533 whole entry, looked up): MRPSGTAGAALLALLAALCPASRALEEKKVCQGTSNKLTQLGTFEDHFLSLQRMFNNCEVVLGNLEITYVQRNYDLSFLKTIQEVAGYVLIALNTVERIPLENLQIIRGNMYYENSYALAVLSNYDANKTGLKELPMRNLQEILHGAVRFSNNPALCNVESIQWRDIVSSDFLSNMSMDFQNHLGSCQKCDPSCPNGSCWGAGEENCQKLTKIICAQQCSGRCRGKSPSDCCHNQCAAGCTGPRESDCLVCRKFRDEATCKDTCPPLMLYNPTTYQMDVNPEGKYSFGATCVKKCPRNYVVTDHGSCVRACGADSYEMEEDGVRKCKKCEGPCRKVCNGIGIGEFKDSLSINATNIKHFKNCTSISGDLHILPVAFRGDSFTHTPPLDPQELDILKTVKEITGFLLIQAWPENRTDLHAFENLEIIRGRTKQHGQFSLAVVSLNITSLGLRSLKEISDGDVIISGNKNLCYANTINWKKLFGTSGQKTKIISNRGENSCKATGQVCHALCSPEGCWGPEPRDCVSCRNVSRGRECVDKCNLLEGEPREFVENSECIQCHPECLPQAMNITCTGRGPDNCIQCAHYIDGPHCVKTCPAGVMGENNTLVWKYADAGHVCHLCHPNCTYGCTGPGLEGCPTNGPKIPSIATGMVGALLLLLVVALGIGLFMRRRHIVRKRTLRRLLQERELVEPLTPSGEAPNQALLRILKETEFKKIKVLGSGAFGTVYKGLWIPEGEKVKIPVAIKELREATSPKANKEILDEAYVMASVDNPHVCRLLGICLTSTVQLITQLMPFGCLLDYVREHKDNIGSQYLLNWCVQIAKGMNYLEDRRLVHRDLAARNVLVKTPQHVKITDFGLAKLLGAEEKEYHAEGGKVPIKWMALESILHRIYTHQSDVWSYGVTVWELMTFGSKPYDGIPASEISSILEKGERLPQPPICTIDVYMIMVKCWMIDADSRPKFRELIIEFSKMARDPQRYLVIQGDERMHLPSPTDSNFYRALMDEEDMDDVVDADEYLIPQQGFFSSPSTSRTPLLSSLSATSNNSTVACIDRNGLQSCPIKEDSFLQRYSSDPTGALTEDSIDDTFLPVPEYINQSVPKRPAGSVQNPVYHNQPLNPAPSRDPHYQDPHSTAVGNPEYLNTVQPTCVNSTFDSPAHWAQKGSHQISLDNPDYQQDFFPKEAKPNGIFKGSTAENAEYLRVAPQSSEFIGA
Assay [8] has as its target Follistatin-related protein 3 (Homo sapiens) (UniProt O95633). The assay can be described thus: FSTL3 binders on small-molecule microarrays, primary screen, biochemical, small-molecule microarray, 635 nm fluorescence (AID 1105).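 Note: score merges emission near 667 nm and signal to noise per printed spot across three slides.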 Conditions: FSTL3 binding, higher = more signal.
In assay [9] the target is Dickkopf-related protein 1 (Homo sapiens) (UniProt O94907). As to the kind of experiment: DKK1 binders on small-molecule microarrays, primary screen, biochemical, small-molecule microarray, 635 nm fluorescence scan (AID 1106).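 Note: score merges emission near 667 nm with signal to noise over three replicate slides.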 Conditions: DKK1 binding, higher = more signal.
Sequence of Dickkopf-related protein 1 (Homo sapiens) (O94907 whole entry, looked up): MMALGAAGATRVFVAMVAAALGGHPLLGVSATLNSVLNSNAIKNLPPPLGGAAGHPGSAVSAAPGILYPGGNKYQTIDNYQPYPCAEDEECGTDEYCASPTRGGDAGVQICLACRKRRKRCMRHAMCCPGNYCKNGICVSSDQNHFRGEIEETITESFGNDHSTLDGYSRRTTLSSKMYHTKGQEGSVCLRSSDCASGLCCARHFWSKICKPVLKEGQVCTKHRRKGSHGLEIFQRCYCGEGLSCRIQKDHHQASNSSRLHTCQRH
Assay [10] has as its system Inhibin beta A chain (activin A). The assay can be described thus: INHBA (activin A) binders on microarrays, primary screen, biochemical, small-molecule microarray, 635 nm fluorescence scan (AID 1107).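 Note: mouse activin A protein probed at 4.33 µg/mL on printed slides; score merges bound-protein fluorescence near 667 nm with spot signal-to-noise.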 Conditions: small-molecule microarray binding, higher = more signal.
The test system of assay [11] is Human papillomavirus type 1a protein E7 (residues 44-93). The assay can be described thus: HPV1a E7 fragment binders on microarrays, primary screen, biochemical, small-molecule microarray, residues 44-93, 635 nm fluorescence (AID 1108).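 Note: E7 fragment applied at 1 µg/mL in TBST for 1 h at 4 C; score combines spot fluorescence with its signal to noise ratio.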 Particulars: small-molecule microarray binding, fluorescence 635 nm; higher = more signal.
Assay [12] is described as follows: modulators of HCV replicon luciferase signal, primary screen, HCV replication inhibitor project, Huh7 cells, luciferase reporter (AID 1109).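 Note: huh7 hepatoma cells harbouring a luciferase neomycin HCV replicon reporter; luciferase luminescence as measure of HCV replicon replication; test concentration not given here.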 Conditions: 48 h, higher = more signal. (In general: Replicon systems follow genome replication, usually without infectious particles.)
Assay [13] concerns the target Left-right determination factor 2 (Homo sapiens) (UniProt O00292). The assay can be described thus: LEFTY2 binders on small-molecule microarrays, primary screen, biochemical, small-molecule microarray, 635 nm fluorescence scan (AID 1110). Conditions: LEFTY2 binding, higher = more signal.
Assay [14] concerns the target Calmodulin-1 (Homo sapiens) (UniProt P0DP23). The assay can be described thus: CALM1 binders on microarrays, EGTA buffer, profiling panel, biochemical, small-molecule microarray, Cy5-labelled CALM1 (AID 1111).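 Note: labelled calmodulin applied in Tris saline Tween buffer holding calcium plus EGTA and DTT.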 Particulars: Cy5-CALM1 binding fluorescence, higher = more signal.
For assay [15] the target is unchanged. The assay can be described thus: calcium-bound CALM1 binders on microarrays, profiling panel, artefact control for SMM control-protein annotation, biochemical, small-molecule microarray, Cy5-labelled CALM1, plus calcium (AID 1112).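 Note: score merges spot fluorescence with signal to noise from triplicate slides.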 Conditions: Cy5-CALM1 binding fluorescence, higher = more signal.
Assay [16] in a line: small-molecule microarray binders of probe aWnt5a, primary screen, biochemical, biotinylated probe, 635/667 nm fluorescence (AID 1113).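 Note: score merges 667 nm fluorescence intensity with signal-to-noise per printed feature.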 Particulars: higher = more signal.
A short description of assay [17]: small-molecule microarray binders of probe aShh, primary screen, biochemical, biotinylated probe, 635/667 nm fluorescence (AID 1114).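 Note: probe is biotin-labelled aShh protein from a stem cell growth factor screen; measures binding of labelled protein to compounds printed on the slide; score merges feature fluorescence at 667 nm with signal-to-noise.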 Particulars: higher = more signal.
The nature of assay [18]: small-molecule microarray binders of probe aNog, primary screen, biochemical, biotinylated probe, 635/667 nm fluorescence (AID 1115).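 Note: probe is biotinylated aNog protein used at 0.15 µg/mL for 1 h at 4 C; z-score combines 667 nm fluorescence of each spot with its signal to noise.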 Particulars: higher = more signal.
Assay [19] addresses Torsin-1A-interacting protein 1 (Homo sapiens) (UniProt Q5JTV8). As to the kind of experiment: LAP1 binders from COS7 cell lysate, primary screen, small-molecule microarray, 635/667 nm fluorescence (AID 1116). Conditions: COS7-hLAP1 lysate binding, 635 nm fluorescence, higher = more signal.
Assay [20] addresses Alpha-bungarotoxin (Bungarus multicinctus) (UniProt P60615). The assay can be described thus: alpha-bungarotoxin binders on microarray, profiling panel, artefact control for SMM control protein annotation, biochemical, small-molecule microarray, Alexa647 label, 635/667 nm fluorescence (AID 1117). Particulars: alpha-BTX-A647 binding fluorescence, higher = more signal.

For six compounds, composite z-score and z-score results are on record in PubChem BioAssay.

Activity calls are given as the source filed them.

Sequence of Alpha-bungarotoxin (Bungarus multicinctus) (P60615 whole entry, looked up): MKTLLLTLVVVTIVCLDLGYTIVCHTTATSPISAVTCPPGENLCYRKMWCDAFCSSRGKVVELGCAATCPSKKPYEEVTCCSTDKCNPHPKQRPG
Sequence of Left-right determination factor 2 (Homo sapiens) (O00292 whole entry, looked up): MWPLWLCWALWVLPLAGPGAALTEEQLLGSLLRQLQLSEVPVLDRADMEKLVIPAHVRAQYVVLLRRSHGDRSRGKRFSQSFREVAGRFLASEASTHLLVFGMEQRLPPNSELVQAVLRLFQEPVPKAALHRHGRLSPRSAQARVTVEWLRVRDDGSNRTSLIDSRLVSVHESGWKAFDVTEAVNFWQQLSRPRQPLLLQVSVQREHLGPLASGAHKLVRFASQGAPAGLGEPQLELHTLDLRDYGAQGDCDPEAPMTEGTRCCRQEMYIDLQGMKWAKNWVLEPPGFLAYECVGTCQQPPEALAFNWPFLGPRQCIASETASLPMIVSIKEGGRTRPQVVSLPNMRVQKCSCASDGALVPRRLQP
Sequence of Follistatin-related protein 3 (Homo sapiens) (O95633 whole entry, looked up): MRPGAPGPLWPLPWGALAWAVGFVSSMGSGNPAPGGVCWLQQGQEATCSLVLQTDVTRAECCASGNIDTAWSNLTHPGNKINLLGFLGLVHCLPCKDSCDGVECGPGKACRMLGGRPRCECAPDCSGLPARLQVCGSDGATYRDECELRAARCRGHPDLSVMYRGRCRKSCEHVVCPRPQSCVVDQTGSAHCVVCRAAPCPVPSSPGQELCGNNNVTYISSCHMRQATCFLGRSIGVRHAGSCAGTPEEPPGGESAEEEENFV
Sequence of Torsin-1A-interacting protein 1 (Homo sapiens) (Q5JTV8 whole entry, looked up): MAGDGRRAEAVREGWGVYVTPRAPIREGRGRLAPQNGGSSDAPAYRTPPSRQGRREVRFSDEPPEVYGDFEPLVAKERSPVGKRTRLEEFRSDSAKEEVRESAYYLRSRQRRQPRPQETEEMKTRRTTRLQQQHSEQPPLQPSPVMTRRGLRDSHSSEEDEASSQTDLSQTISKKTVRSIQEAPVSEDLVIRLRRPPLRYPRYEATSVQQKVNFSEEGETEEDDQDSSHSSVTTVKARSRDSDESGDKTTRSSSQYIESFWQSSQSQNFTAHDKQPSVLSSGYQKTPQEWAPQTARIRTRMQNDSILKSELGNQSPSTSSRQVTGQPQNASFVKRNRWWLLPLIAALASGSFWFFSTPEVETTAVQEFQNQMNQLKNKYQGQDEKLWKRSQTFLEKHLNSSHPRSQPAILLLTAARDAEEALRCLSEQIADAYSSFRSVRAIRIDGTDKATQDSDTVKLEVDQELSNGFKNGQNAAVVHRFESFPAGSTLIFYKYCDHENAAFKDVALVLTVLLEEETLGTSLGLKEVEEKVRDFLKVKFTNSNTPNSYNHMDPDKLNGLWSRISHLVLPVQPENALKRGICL

With `OCCCC1=CC(C2CC2)N(Cc2cccc(OC(F)(F)F)c2)CC1` (stereo not given), the composite z-score in [1] was 1.13; in [2], -0.454; in assay [3], -0.286; in [5], -0.963; in assay [6], -0.798; in assay [7] it was -0.651. Moreover, the composite z-score in [8] is -0.556; in assay [9] it was 0.161; in [10], 0.526; in [11], -0.928; in assay [13] it was -0.119; in assay [14] it was -0.968. Also, the composite z-score is 0.115 in [15]; -0.178 in assay [16]; -0.321 in assay [17]; -0.641 in assay [18]; 1 in assay [19]; -0.478 in assay [20]. Moreover, the z-score in assay [4] is 0.0563 (inactive); in assay [12] it was -1.32.

On to `CCCCN1CC=CC23O[C@@H]4C=CCOC(=O)[C@@H]4[C@H]2C(=O)N(CCCCCCO)[C@@H]3C1=O` (stereo not given in full), for which the composite z-score in assay [1] is 1.77; in assay [2] it was 0.159; in assay [3] it was 0.552; in assay [5], -0.988; in assay [6], -1; in assay [7], -1.5. For the same compound, the composite z-score was -1.38 in assay [8]; -1.28 in [9]; 0.65 in assay [10]; -0.477 in assay [11]; -1.18 in [13]; -1.01 in assay [14]. Further, the composite z-score is 0.224 in [15]; -0.203 in assay [16]; -0.138 in assay [17]; 0.193 in [18]; 1.41 in assay [19]; -1.35 in assay [20]. Besides, the results for the z-score in [4] and in [12] were 0.381 (inactive) and -0.672, respectively.

Consider `CCOC(=O)[C@H]1C/C=C/C[C@H](C(=O)OCC)C(=O)O[C@H]2[C@@H](OC)O[C@H](CO)[C@@H](OC(=O)c3ccc(Br)cc3)[C@@H]2OC1=O`, for which the composite z-score in [1] was -0.009; in [2] it was -0.444; in assay [3], 0.44; in assay [5], 0.88; in assay [6], -0.51; in assay [7], 0.0445. The composite z-score in assay [8] is 0.366; in assay [9], 0.34; in assay [10], 0.802; in assay [11] it was 0.215; in [13], 0.466; in assay [14], 0.389. The composite z-score was 0.502 in assay [15]; -0.0704 in assay [16]; 0.134 in assay [17]; 0.0795 in assay [18]; 0.863 in [19]; 0.369 in assay [20]. Besides, the z-score in [4] was -1.25 (inactive); in [12], -2.74.

In the case of `O=C1O[C@H](c2ccccc2)[C@H](c2ccccc2)N2[C@H]1[C@@H](C(=O)N1CCN(c3ncccn3)CC1)[C@]1(C(=O)Nc3ccc(C#CC4=CCCCC4)cc31)[C@H]2c1ccccc1OCCO`, the composite z-score in assay [1] was 1.7; in assay [2], -0.14; in assay [3], 0.259; in [5], 1.02; in [6], 1.3; in [7], 0.645. The composite z-score in [8] came to 1.31; in assay [9], 0.71; in assay [10] it was 1.08; in assay [11] it was 0.379; in [13] it was 0.818; in assay [14], 0.858. The composite z-score is -0.198 in [15]; 0.212 in assay [16]; 0.299 in [17]; 0.998 in assay [18]; 0.201 in assay [19]; 1.59 in assay [20]. Moreover, the results for the z-score in assay [4] and in assay [12] were -1.14 (inactive) and -1.67, respectively.

Consider `O=C1C2C=CC(C(O)c3ccc(F)cc3)N(Nc3ccc([N+](=O)[O-])cc3)C2C(=O)N1c1ccccc1` (stereo not given), for which the composite z-score was 1.38 in assay [1]; 0.343 in assay [2]; 0.839 in [3]; 0.638 in assay [5]; 1.07 in assay [6]; -0.125 in assay [7]. Besides, the composite z-score in assay [8] was 0.558; in assay [9], -0.272; in assay [10] it was 0.556; in assay [11] it was 0.883; in assay [13], -0.424; in assay [14], 1.76. For the same compound, the composite z-score in assay [15] worked out at 0.554; in assay [16], 0.155; in [17], 0.294; in assay [18] it was 0.0676; in assay [19], 0.733; in assay [20], 1.76. In addition, the figures for the z-score in assay [4] and in [12] were 0.516 (inactive) and -1.03, respectively.

In the case of `COc1ccc(C(=O)Nc2cccc(CN3C(=O)[C@]4(O[C@H](CCn5cc(CCO)nn5)[C@@H]([Si](C)(C)c5ccc(OC)cc5)[C@@H]4C)c4ccccc43)c2)cc1`, the composite z-score in [1] is 0.83; in assay [2], 0.601; in assay [3], 0.127; in [5], 0.17; in assay [6] it was 0.495; in assay [7], 0.529. Also, the composite z-score came to 1.01 in assay [8]; 0.201 in [9]; 1.55 in [10]; 1.31 in [11]; 0.785 in assay [13]; 0.628 in assay [14]. For the same compound, the composite z-score in assay [15] was -0.0319; in assay [16], -0.0685; in assay [17], -0.0769; in [18] it was 0.0471; in [19], 0.456; in [20], 0.547. Moreover, the results for the z-score in [4] and in [12] were 2.05 (inactive) and -5.09, respectively.
